# Source: PubChem BioAssay (NCATS)
# Values joined by “and” are separate entries in the source; they are usually repeats but may differ in a detail not shown here. Identical values can stand only once. Inconclusive results are not listed. Entries that show only a call come without a potency. Active and inactive are the calls of the source. Unless noted, calls follow the shape of the dose curve; as a rule, active = well fitted curve in the direction sought with a large enough effect; inconclusive = small, poorly fitted or top-dose-only effect, or another doubt; inactive = no such curve, though single readings can be large; an effect the other way counts as inactive or inconclusive.
# What was measured:
# [1] = A High-Content qHTS Against Drug Library for the Identification of Small Molecules that Inhibit DYT1 Early Onset Primary Dystonia-Associated Cell Pathology (AID 1645839; calls by dose curve)
# Procedure, shortened: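 High-content imaging quantified EGFP-TorsinA mislocalization in HEK293-derived cells inducibly expressing DYT1 mutant torsinA, after 48 h exposure to compound given together with tetracycline induction. Cell count served as a toxicity channel alongside %pathology.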
# [2] = biological target: Cytochrome P450 2D6 (Homo sapiens) (UniProt P10635); assay: Cytochrome P450 family 2 subfamily D member 6 (CYP2D6) small molecule antagonists: luciferase biochemical (cell-free) qHTS assay (AID 1645840; active = well fitted curve in the direction sought with a large enough effect in the repeat runs; an effect the other way counts as inactive or inconclusive; also: nearly all actives have a fitted effect of over 55% in size; also: potency is read from the fitted curve at half-maximal effect)
# Chain of Cytochrome P450 2D6 (Homo sapiens) (P10635 whole entry, looked up): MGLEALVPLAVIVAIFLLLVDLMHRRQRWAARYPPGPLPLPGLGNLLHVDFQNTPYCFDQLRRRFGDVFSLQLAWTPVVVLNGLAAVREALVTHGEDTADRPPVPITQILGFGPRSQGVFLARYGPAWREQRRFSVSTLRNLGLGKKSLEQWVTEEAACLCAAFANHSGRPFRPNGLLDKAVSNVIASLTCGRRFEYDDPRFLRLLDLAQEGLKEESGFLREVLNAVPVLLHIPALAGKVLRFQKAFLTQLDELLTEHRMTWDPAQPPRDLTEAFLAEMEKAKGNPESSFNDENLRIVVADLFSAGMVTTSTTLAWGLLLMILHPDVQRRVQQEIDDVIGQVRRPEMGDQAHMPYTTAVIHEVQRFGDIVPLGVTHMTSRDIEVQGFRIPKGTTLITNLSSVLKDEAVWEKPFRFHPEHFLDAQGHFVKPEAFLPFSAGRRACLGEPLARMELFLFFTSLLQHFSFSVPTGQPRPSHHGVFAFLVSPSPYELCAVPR
# Procedure, shortened: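 P450-Glo CYP2D6 system: proluciferin substrate converted by enzyme to luciferin, read by luminescence proportional to activity. Enzyme-substrate mix with compound 10 min at room temperature, then NADPH regeneration 1 h before detection reagent.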
# [3] = biological target: Cytochrome P450 2C9 (Homo sapiens) (UniProt P11712); assay: Cytochrome P450 family 2 subfamily C member 9 (CYP2C9) small molecule antagonists: luciferase biochemical (cell-free) qHTS assay (AID 1645842; active = well fitted curve in the direction sought with a large enough effect in the repeat runs; an effect the other way counts as inactive or inconclusive; also: nearly all actives have a fitted effect of over 55% in size; also: potency is read from the fitted curve at half-maximal effect)
# Chain of Cytochrome P450 2C9 (Homo sapiens) (P11712 whole entry, looked up): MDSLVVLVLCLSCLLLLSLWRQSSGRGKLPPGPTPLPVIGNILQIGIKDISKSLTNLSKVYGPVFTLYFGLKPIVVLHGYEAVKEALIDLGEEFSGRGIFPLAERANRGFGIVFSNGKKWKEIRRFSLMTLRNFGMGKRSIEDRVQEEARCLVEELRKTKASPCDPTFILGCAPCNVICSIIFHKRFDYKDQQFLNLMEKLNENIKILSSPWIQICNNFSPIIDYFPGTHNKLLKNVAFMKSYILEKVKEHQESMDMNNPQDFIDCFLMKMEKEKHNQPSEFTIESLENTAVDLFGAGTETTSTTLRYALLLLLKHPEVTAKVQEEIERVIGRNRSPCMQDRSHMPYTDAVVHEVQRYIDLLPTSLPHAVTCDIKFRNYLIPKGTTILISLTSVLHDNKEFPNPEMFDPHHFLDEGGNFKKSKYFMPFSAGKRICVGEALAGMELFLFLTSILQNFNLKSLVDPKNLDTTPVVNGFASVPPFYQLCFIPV
# Procedure, shortened: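 P450-Glo CYP2C9 system: proluciferin substrate with enzyme in mix containing 0.4% BSA, 10 min at room temperature, then NADPH regeneration solution added and incubated 1 h at 37C. Detection reagent stopped reaction; luminescence read after 20 min as RLU.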
# [4] = Primary qHTS for inhibitors of nuclear receptor binding SET domain protein 2 (NSD2) in an isogenic RCH-ACV NSD2 p.E1099K mutant (9B) (AID 1645876); also: nearly all actives have a fitted effect of over 70% in size; also: potency is read from the fitted curve at half-maximal effect
# [5] = Primary qHTS for inhibitors of nuclear receptor binding SET domain protein 2 (NSD2) in an RCH-ACV wild type WT cells (2C) (AID 1645877); also: nearly all actives have a fitted effect of over 70% in size; also: potency is read from the fitted curve at half-maximal effect
# [6] = NCATS anti-infectives library activity on HEK293 viability as a counter-qHTS vs the C. elegans viability qHTS (AID 1745854)
# Procedure, shortened: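 CellTiter-Glo luminescence, read on a CCD imager, scored viability of HEK293 cells after 24 hr compound exposure at 37C. Library tested in several concentrations, 1:5 steps, up to 41.7 uM; digitonin served as control.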
# Papain (Carica papaya) = Papain (Carica papaya) (UniProt P00784); assay: Primary qHTS assay for inhibitors of the protease papain (AID 1645873);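 also: papain turnover of Z-FR-AMC read as the AMC fluorescence gain over 10 min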
# Chain of Papain (Carica papaya) (P00784 whole entry, looked up): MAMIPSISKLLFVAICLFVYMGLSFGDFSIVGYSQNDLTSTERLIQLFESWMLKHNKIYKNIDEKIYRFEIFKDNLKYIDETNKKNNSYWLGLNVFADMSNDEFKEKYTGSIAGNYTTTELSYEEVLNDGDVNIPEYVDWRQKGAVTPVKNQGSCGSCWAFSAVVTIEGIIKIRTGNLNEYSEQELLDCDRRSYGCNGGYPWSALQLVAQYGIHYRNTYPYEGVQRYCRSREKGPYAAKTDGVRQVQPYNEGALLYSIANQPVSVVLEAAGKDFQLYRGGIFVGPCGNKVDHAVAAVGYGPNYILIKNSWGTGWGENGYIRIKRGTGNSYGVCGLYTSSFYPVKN
# [7] = biological target: Cytochrome P450 3A4 (Homo sapiens) (UniProt P08684); assay: Cytochrome P450 family 3 subfamily A member 4 (CYP3A4) small molecule antagonists: luciferase qHTS assay (AID 1645841; active = well fitted curve in the direction sought with a large enough effect in the repeat runs; an effect the other way counts as inactive or inconclusive; also: nearly all actives have a fitted effect of over 45% in size)
# Chain of Cytochrome P450 3A4 (Homo sapiens) (P08684 whole entry, looked up): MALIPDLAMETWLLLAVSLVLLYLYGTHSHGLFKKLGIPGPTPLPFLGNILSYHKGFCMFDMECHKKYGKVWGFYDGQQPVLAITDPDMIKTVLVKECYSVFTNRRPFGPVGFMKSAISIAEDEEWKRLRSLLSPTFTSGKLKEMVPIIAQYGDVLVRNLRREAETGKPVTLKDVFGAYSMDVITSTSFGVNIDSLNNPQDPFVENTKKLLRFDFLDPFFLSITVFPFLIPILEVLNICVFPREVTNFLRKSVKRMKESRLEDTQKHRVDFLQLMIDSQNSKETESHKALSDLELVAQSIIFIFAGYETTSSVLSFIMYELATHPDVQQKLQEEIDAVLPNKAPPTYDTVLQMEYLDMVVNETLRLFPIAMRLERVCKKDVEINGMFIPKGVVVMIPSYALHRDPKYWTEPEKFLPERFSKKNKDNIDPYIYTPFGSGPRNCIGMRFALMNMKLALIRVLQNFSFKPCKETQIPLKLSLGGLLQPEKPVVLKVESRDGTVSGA
# Procedure, shortened: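 Luminescent CYP3A4 activity readout: compounds plus enzyme-substrate mix 10 min at room temperature, reaction started with NADPH regenerating system for 1 h, stopped with detection reagent, read after 20 min. Ketoconazole served as control.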
# [8] = biological target: N-terminal Xaa-Pro-Lys N-methyltransferase 1 (Homo sapiens) (UniProt Q9BV86); assay: Confirmatory qHTS for Inhibitors of N-terminal methyltransferase 1 (NTMT1): MTaseGlo Assay (AID 1645874); conditions: NTMT1 enzyme, MTase-Glo SAH luminescence; also: potency is read from the fitted curve at half-maximal effect; nearly all actives have a fitted effect of over 65% in size
# Chain of N-terminal Xaa-Pro-Lys N-methyltransferase 1 (Homo sapiens) (Q9BV86 whole entry, looked up): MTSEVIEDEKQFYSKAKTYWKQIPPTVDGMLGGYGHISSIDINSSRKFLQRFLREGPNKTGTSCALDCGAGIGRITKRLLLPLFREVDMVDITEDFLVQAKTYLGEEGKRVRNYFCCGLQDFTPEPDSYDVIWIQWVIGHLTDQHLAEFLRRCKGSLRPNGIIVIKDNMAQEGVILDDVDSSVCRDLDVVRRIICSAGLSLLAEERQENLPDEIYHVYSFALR
# Procedure, shortened: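 SPKRIA peptide at 1 uM was methylated by 125 nM NTMT1 using 100 uM SAM over 30 min at room temperature, following a 15 min compound preincubation. Product SAH was detected luminescently.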
# [9] = biological target: Catechol O-methyltransferase (Homo sapiens) (UniProt P21964); assay: Confirmatory Screen for Target Class Profiling of Small Molecule Inhibitors of Methyltransferases (AID 1745852); conditions: MTase-Glo luminescence, SAH detection, recombinant enzyme; measured here: COMT max response; stronger effect = lower value
# Chain of Catechol O-methyltransferase (Homo sapiens) (P21964 whole entry, looked up): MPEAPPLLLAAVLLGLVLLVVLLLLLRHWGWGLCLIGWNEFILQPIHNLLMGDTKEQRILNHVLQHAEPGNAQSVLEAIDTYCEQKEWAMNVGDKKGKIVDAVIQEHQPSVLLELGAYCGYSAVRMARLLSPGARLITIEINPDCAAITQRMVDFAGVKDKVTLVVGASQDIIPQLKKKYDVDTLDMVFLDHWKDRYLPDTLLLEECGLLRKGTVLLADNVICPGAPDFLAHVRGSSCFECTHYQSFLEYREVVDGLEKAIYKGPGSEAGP
# [10] = biological target: Guanidinoacetate N-methyltransferase (Homo sapiens) (UniProt Q14353); assay: as above; conditions: MTase-Glo luminescence, SAH detection, recombinant enzyme; at 57.3 µM (top of the series)
# [11] = biological target: Nicotinamide N-methyltransferase (Homo sapiens) (UniProt P40261); assay: as above; conditions: MTase-Glo luminescence, SAH detection, recombinant enzyme; measured here: NNMT max response; stronger effect = lower value
# Chain of Nicotinamide N-methyltransferase (Homo sapiens) (P40261 whole entry, looked up): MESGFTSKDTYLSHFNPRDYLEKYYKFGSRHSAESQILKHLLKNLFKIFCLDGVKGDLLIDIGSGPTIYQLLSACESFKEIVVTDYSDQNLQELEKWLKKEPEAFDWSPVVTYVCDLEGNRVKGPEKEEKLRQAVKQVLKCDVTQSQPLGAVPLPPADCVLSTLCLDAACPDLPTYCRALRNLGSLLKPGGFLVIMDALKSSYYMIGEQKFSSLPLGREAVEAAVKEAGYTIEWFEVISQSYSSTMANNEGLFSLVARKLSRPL
# [12] = biological target: Phenylethanolamine N-methyltransferase (Homo sapiens) (UniProt P11086); assay: as above; conditions: MTase-Glo luminescence, SAH detection, recombinant enzyme; measured here: PNMT max response; stronger effect = lower value
# Chain of Phenylethanolamine N-methyltransferase (Homo sapiens) (P11086 whole entry, looked up): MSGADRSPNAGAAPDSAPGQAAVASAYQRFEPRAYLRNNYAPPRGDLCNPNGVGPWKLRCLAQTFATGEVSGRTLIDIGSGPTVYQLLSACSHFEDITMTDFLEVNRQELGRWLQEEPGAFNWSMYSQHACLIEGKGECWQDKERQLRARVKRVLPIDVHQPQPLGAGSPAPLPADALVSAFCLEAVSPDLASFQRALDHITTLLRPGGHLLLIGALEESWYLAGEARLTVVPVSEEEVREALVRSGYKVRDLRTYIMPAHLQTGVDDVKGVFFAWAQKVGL
compound,measurement,setting,value
CC/C=C(\C(=O)N[C@@H]1C(=O)N2C(C(=O)OCOC(=O)C(C)(C)C)=C(COC(N)=O)CS[C@H]12)c1csc(N)n1,Potency,[1],inactive
same,Potency,[2],inactive
same,Potency,[3],15.5 µM (active)
same,Potency,[4],inactive
same,Potency,[5],inactive
C=CCn1c(=O)n([C@@H]2O[C@H](CO)[C@@H](O)[C@H]2O)c2nc(N)[nH]c(=O)c21,Potency,[1],inactive
same,Potency,[2],inactive
same,Potency,[3],inactive
same,Potency,[4],inactive
same,Potency,[5],inactive
NCC(=O)CCC(=O)O,Potency,[1],inactive
same,Potency,[2],inactive
same,Potency,[3],inactive
same,Potency,[4],inactive
same,Potency,[5],inactive
same,outcome,[6],inactive
COc1cc(C)c(Cc2cnc(N)nc2N)cc1OC,Potency,[1],inactive
same,Potency,[2],inactive
same,Potency,[3],inactive
same,Potency,[4],inactive
same,Potency,[5],inactive
NC(=O)c1ncn([C@@H]2O[C@H](CO)[C@@H](O)[C@H]2O)c1N,Potency,[1],inactive
same,Potency,[2],inactive
same,Potency,[3],inactive
same,Potency,[4],inactive
same,Potency,[5],inactive
Oc1ccc(C(O)CNCCCCCCNCC(O)c2ccc(O)c(O)c2)cc1O (stereo not drawn),Potency,[1],inactive
same,Potency,[2],inactive
same,Potency,[3],inactive
same,Potency,[4],inactive
same,Potency,[5],inactive
O=C1c2c(O)cccc2Cc2cccc(O)c21,Potency,[1],inactive
same,Potency,[2],inactive
same,Potency,[3],inactive
same,Potency,[4],inactive
same,Potency,[5],inactive
CN1CCOC(c2ccccc2)c2ccccc2C1 (stereo not drawn),Potency,[1],inactive
same,Potency,[3],inactive
same,Potency,[4],inactive
same,Potency,[5],inactive
CO/N=C(\C(=O)N[C@@H]1C(=O)N2C(C(=O)O)=C(CSc3nc(=O)c(O)nn3C)CS[C@H]12)c1csc(N)n1,Potency,[1],inactive
same,Potency,[4],inactive
same,Potency,[5],inactive
CC(C)c1c(C(=O)Nc2ccccc2)c(-c2ccccc2)c(-c2ccc(F)cc2)n1CC[C@@H](O)C[C@@H](O)CC(=O)O,Potency,Papain (Carica papaya),inactive
CN(C)CCC=C1c2ccccc2CCc2ccccc21,Potency,[2],5.49 µM (active) and 9.52 µM (active)
same,Potency,[3],inactive
same,Potency,Papain (Carica papaya),inactive
[Cl][In]([Cl])[Cl],Potency,[2],inactive
same,outcome,[7],inactive
same,Potency,[3],inactive
same,Potency,[8],4.91 µM (active)
same,Potency,[4],24.3 µM (active)
CN(C)CCCN1c2ccccc2CCc2ccccc21,Potency,[3],inactive
CN1CCN(C2Cc3ccccc3Sc3ccc(Cl)cc32)CC1 (stereo not drawn),Potency,[2],121 nM (active)
same,Potency,[3],8.49 µM (active)
same,Potency,Papain (Carica papaya),inactive
same,activity,[9],14.6%
same,"activity change, negative = inhibition",[10],8.35%
same,activity,[11],-22.8%
same,activity,[12],8.62%
CC(=O)c1ccc2c(c1)N(CCCN(C)C)c1ccccc1S2,Potency,[2],436 nM (active)
same,Potency,[3],inactive
same,Potency,Papain (Carica papaya),inactive
Cc1c(O)cccc1C(=O)N[C@@H](CSc1ccccc1)[C@H](O)CN1C[C@H]2CCCC[C@H]2C[C@H]1C(=O)NC(C)(C)C,Potency,[2],3470 nM (active)
same,Potency,[3],15.5 µM (active)
same,Potency,Papain (Carica papaya),inactive
same,Potency,[4],15 µM (active)
same,Potency,[5],16.8 µM (active)
Cc1cccc(C)c1NC(=O)CN(CC(=O)O)CC(=O)O,Potency,[2],inactive
same,Potency,[3],inactive
same,Potency,[4],inactive
same,Potency,[5],inactive
CN1CCCCC1CCN1c2ccccc2Sc2ccc(S(C)=O)cc21 (stereo not drawn),Potency,[2],21.9 nM (active)
same,Potency,[3],inactive
CC(CN1c2ccccc2Sc2ccccc21)N(C)C (stereo not drawn),Potency,[2],2450 nM (active)
same,Potency,[3],inactive
same,Potency,Papain (Carica papaya),inactive
same,Potency,[4],16.8 µM (active)
same,outcome,[6],inactive
CCCCCCCCCCCCOS(=O)(=O)O,Potency,[4],inactive
same,Potency,[5],inactive
CC(CN(C)C)CN1c2ccccc2CCc2ccccc21 (stereo not drawn),Potency,[2],2880 nM (active)
same,Potency,[3],inactive
same,Potency,Papain (Carica papaya),inactive
CC1CC(OC(=O)C(O)c2ccccc2)CC(C)(C)N1C (stereo not drawn),Potency,[2],inactive
same,Potency,[3],inactive
same,Potency,[4],inactive
same,Potency,[5],inactive
